# Reference: PubChem BioAssay (NCATS)
# Inconclusive results are not listed. A call without a number means that no potency is given here. A number with no mark means an inactive call. Activity calls are given as the source filed them. Calls come from the whole dose curve; as a rule, active = well fitted curve in the direction sought with a large enough effect; inconclusive = small, poorly fitted or top-dose-only effect, or another doubt; inactive = no such curve, though single readings can be large; an effect the other way counts as inactive or inconclusive.
# Experiments:
# [1] = target: Ubiquitin carboxyl-terminal hydrolase 1 (Homo sapiens) (UniProt O94782); test: Inhibitors of USP1/UAF1: Pilot qHTS (AID 504865); note: nearly all actives have a fitted effect of over 35% in size; note: potency is the fitted concentration of half-maximal effect
# Sequence of Ubiquitin carboxyl-terminal hydrolase 1 (Homo sapiens) (O94782 whole entry, looked up): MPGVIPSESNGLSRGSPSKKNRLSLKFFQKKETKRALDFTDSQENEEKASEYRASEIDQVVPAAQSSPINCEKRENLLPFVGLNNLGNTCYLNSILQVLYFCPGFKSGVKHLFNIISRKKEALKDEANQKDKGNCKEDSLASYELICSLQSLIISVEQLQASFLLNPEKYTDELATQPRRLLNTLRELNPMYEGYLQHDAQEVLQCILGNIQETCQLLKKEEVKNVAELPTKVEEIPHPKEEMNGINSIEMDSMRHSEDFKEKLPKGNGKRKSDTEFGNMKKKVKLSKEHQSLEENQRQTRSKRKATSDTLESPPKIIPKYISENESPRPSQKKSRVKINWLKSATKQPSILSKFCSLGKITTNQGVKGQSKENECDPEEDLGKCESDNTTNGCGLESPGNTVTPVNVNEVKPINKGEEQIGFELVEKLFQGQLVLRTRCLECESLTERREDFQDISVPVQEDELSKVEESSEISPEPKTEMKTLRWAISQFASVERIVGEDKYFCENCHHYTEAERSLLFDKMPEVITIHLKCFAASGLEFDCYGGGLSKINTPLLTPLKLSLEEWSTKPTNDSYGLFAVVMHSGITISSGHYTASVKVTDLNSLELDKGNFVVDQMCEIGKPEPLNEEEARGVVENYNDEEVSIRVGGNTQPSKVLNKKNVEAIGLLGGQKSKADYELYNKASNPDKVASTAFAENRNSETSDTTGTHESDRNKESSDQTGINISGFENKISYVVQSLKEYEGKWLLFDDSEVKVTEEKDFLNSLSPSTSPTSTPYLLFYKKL
# Outline: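 Deubiquitinase activity followed as kinetic rhodamine fluorescence release from 150 nM Ub-Rho. 1 nM USP1/UAF1 with compound, after 15 min room-temperature preincubation, in HEPES pH 7.8 buffer containing TCEP, EDTA, BSA and Tween-20.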
# [2] = target: Luciferin 4-monooxygenase (Photinus pyralis) (UniProt P08659); test: Biochemical firefly luciferase enzyme assay for NPC (AID 624030);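 note: purified P. pyralis luciferase at 10 nM with luciferin and ATP substrate; nearly all actives have a fitted effect of over 70% in size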
# Sequence of Luciferin 4-monooxygenase (Photinus pyralis) (P08659 whole entry, looked up): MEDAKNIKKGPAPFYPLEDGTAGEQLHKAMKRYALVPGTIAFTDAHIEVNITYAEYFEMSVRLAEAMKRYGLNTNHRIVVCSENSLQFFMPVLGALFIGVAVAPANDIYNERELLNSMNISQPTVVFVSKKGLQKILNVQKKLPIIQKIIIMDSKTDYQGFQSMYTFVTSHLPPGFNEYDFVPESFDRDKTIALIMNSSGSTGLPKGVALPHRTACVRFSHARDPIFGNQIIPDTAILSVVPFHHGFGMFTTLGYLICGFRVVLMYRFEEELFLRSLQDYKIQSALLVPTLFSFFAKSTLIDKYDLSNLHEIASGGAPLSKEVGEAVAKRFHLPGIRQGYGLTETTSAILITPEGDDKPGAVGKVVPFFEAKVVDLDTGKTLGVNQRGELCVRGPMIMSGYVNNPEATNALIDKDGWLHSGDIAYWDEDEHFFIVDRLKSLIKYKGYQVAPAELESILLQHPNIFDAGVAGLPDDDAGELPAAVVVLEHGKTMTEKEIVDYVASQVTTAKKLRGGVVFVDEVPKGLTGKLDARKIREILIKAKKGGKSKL
# Outline: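 Purified P. pyralis luciferase at 10 nM in 50 mM Tris Acetate (final), luminescence read within 5 minutes of enzyme addition to compounds. Activity normalised to PTC124 versus DMSO; concentration-response curves classed by r2, magnitude and activity.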
# [3] = qHTS profiling for inhibitors of Plasmodium falciparum proliferation (AID 504749); note: nearly all actives have a fitted effect of over 60% in size; conditions: P. falciparum in erythrocytes, SYBR Green DNA, 72 h, at 28.7 µM (top of the series)
# Outline: (§1)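 Each compound contacts P. falciparum-infected red blood cells for 72 h at 37 C; lysis buffer (Tris, EDTA, saponin, Triton X, SYBR Green I) is added and fluorescence measured next morning; values normalized to controls.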
# ATS189 = test: as above; conditions: P. falciparum in erythrocytes, SYBR Green DNA, 72 h; series mostly up to 28.7 µM
# Outline: as §1
# C2A = test: as above; conditions: P. falciparum in erythrocytes, SYBR Green DNA, 72 h; series mostly up to 28.7 µM
# Outline: as §1
# CP191 = test: as above; conditions: P. falciparum in erythrocytes, SYBR Green DNA, 72 h; series mostly up to 28.7 µM
# Outline: as §1
# CP192 = test: as above; conditions: P. falciparum in erythrocytes, SYBR Green DNA, 72 h; series mostly up to 28.7 µM
# Outline: as §1
# CP201 = test: as above; conditions: P. falciparum in erythrocytes, SYBR Green DNA, 72 h; series mostly up to 28.7 µM
# Outline: as §1
# CP215 = test: as above; conditions: P. falciparum in erythrocytes, SYBR Green DNA, 72 h; series mostly up to 28.7 µM
# Outline: as §1
# CP237 = test: as above; conditions: P. falciparum in erythrocytes, SYBR Green DNA, 72 h; series mostly up to 28.7 µM
# Outline: as §1
# CP238 = test: as above; conditions: P. falciparum in erythrocytes, SYBR Green DNA, 72 h; series mostly up to 28.7 µM
# Outline: as §1
# CP268 = test: as above; conditions: P. falciparum in erythrocytes, SYBR Green DNA, 72 h; series mostly up to 28.7 µM
# Outline: as §1
# CP269 = test: as above; conditions: P. falciparum in erythrocytes, SYBR Green DNA, 72 h; series mostly up to 28.7 µM
# Outline: as §1
# CP286 = test: as above; conditions: P. falciparum in erythrocytes, SYBR Green DNA, 72 h; series mostly up to 28.7 µM
# Outline: as §1
# CP325 = test: as above; conditions: P. falciparum in erythrocytes, SYBR Green DNA, 72 h; series mostly up to 28.7 µM
# Outline: as §1
# CP329 = test: as above; conditions: P. falciparum in erythrocytes, SYBR Green DNA, 72 h; series mostly up to 28.7 µM
# Outline: as §1
# FAB9 = test: as above; conditions: P. falciparum in erythrocytes, SYBR Green DNA, 72 h; series mostly up to 28.7 µM
# Outline: as §1
# JCK = test: as above; conditions: P. falciparum in erythrocytes, SYBR Green DNA, 72 h; series mostly up to 28.7 µM
# Outline: as §1
# PC49 = test: as above; conditions: P. falciparum in erythrocytes, SYBR Green DNA, 72 h; series mostly up to 28.7 µM
# Outline: as §1
# [4] = target: ATP-dependent 6-phosphofructokinase (Trypanosoma brucei brucei) (UniProt O15648); test: qHTS Assay to Find Inhibitors of T. brucei phosphofructokinase: hit validation (AID 492961);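 note: luminescence reports ADP formed as PFK phosphorylates fructose-6-phosphate with ATP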
# Sequence of ATP-dependent 6-phosphofructokinase (Trypanosoma brucei brucei) (O15648 whole entry, looked up): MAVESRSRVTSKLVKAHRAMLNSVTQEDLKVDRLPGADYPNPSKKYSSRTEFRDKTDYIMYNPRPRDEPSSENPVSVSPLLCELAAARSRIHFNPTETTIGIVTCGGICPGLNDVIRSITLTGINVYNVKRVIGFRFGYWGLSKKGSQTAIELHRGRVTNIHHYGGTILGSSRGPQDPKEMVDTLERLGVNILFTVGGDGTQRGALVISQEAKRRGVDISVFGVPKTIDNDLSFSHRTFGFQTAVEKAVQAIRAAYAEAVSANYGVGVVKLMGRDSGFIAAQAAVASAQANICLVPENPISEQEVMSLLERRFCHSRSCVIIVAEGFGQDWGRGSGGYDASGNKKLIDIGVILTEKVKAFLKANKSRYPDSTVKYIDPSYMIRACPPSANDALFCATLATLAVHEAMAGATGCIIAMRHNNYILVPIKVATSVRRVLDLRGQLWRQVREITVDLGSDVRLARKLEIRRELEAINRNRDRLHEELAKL
# Outline: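 Compounds titrated; %activity normalized to 0x and 1x enzyme controls, curve-fitted. Readout: ADP-Glo luminescence after 45 min room-temperature reaction of 1.25 nM PFK, 0.1 mM ATP, 0.5 mM F6P, pH 8.0.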
smiles,measurement,setting,value
CN[C@@H](CC(C)C)C(=O)N[C@@H]1C(=O)N[C@H](CC(N)=O)C(=O)N[C@@H]2C(=O)N[C@H]3C(=O)N[C@H](C(=O)N[C@H](C(=O)O)c4cc(O)cc(O)c4-c4cc3ccc4O)[C@H](O)c3ccc(c(Cl)c3)Oc3cc2cc(c3O[C@H]2O[C@@H](CO)[C@@H](O)[C@@H](O)[C@@H]2O[C@@H]2C[C@](C)(N)[C@H](O)[C@H](C)O2)Oc2ccc(cc2Cl)[C@@H]1O,Potency,[1],inactive
CC(=O)OC1C([N+]2(C)CCCCC2)C[C@H]2C3CC[C@H]4C[C@H](OC(C)=O)C([N+]5(C)CCCCC5)CC4(C)C3CCC12C (stereo partly specified),Potency,[1],inactive
NCCCCC(NC(CCc1ccccc1)C(=O)O)C(=O)N1CCCC1C(=O)O (stereo unspecified),Potency,[1],inactive
CC(CO)NC(=O)C1C=C2c3cccc4[nH]cc(c34)CC2N(C)C1 (stereo unspecified),Potency,[1],inactive
same,Potency,[2],inactive
same,"activity, negative = inhibition",[3]; parasite line A,-10.6%
same,"activity, negative = inhibition",[3]; parasite line B,-8.5%
same,Potency,ATS189,inactive
same,Potency,C2A,inactive
same,Potency,CP191,inactive
same,Potency,CP192,inactive
same,Potency,CP201,inactive
same,Potency,CP215,inactive
same,Potency,CP237,inactive
same,Potency,CP238,inactive
same,Potency,CP268,inactive
same,Potency,CP269,inactive
same,Potency,CP286,inactive
same,Potency,CP325,inactive
same,Potency,CP329,inactive
same,Potency,FAB9,inactive
same,Potency,JCK,inactive
same,Potency,PC49,inactive
CCN(CC)C(=O)N[C@@H]1C=C2c3cccc4[nH]cc(c34)C[C@H]2N(C)C1,outcome,[4],inactive
same,Potency,[1],inactive
same,Potency,[2],inactive
same,"activity, negative = inhibition",[3]; parasite line A,-22.6%
same,Potency,CP192,inactive
same,Potency,CP201,inactive
same,Potency,CP215,inactive
same,Potency,CP325,inactive
same,Potency,FAB9,inactive
same,Potency,PC49,inactive
NC[C@@H]1O[C@H](OC2[C@@H](CO)O[C@@H](OC3[C@H](O)[C@H](N)C[C@H](N)[C@H]3OC3O[C@H](CO)[C@@H](O)[C@H](O)[C@@H]3N)[C@H]2O)C(N)[C@H](O)[C@@H]1O (stereo partly specified),Potency,[1],inactive
C[C@]12CC[C@@H]3c4ccc(O)cc4C[C@@H](CCCCCCCCCS(=O)CCCC(F)(F)C(F)(F)F)C3[C@@H]1CC[C@@H]2O (stereo partly specified),Potency,[1],inactive
C[C@@H](N)[C@@H](O)c1ccc(O)c(O)c1,Potency,[1],inactive
same,Potency,[2],inactive
same,"activity, negative = inhibition",[3]; parasite line A,-5.35%
same,"activity, negative = inhibition",[3]; parasite line B,7.25%
same,Potency,ATS189,inactive
same,Potency,C2A,inactive
same,Potency,CP191,inactive
same,Potency,CP192,inactive
same,Potency,CP201,inactive
same,Potency,CP215,inactive
same,Potency,CP237,inactive
same,Potency,CP238,inactive
same,Potency,CP268,inactive
same,Potency,CP269,inactive
same,Potency,CP286,inactive
same,Potency,CP325,inactive
same,Potency,CP329,inactive
same,Potency,FAB9,inactive
same,Potency,JCK,inactive
same,Potency,PC49,inactive
CC(=O)O[C@H]1C[C@H]2CC[C@@H]3[C@H]4C[C@@H]([N+]5(C)CCCCC5)[C@@H](OC(C)=O)[C@]4(C)CC[C@@H]3[C@@]2(C)C[C@@H]1[N+]1(C)CCCCC1,Potency,[1],inactive
CNC(C)C1CC[C@H](N)[C@@H](OC2C(N)C[C@H](N)[C@@H](OC3OC[C@](C)(O)C(NC)[C@H]3O)C2O)O1 (stereo partly specified),Potency,[1],inactive
CC(=O)O[C@H]1C[C@H](O[C@H]2[C@@H](O)CC(O[C@H]3[C@@H](O)C[C@H](O[C@H]4CC[C@@]5(C)[C@H](CC[C@@H]6[C@@H]5CC[C@]5(C)[C@@H](C7=CC(=O)OC7)CC[C@]65O)C4)O[C@@H]3C)O[C@@H]2C)O[C@H](C)[C@H]1O[C@@H]1O[C@H](CO)[C@@H](O)[C@H](O)[C@H]1O (stereo partly specified),outcome,[4],inactive
same,Potency,[1],inactive
same,Potency,[2],inactive
same,"activity, negative = inhibition",[3]; parasite line A,9.47%
same,"activity, negative = inhibition",[3]; parasite line B,16.3%
same,Potency,ATS189,inactive
same,Potency,C2A,inactive
same,Potency,CP192,inactive
same,Potency,CP201,inactive
same,Potency,CP215,inactive
same,Potency,CP238,inactive
same,Potency,CP268,inactive
same,Potency,CP269,inactive
same,Potency,CP286,inactive
same,Potency,CP325,inactive
same,Potency,CP329,inactive
same,Potency,FAB9,inactive
same,Potency,JCK,inactive
same,Potency,PC49,inactive
CC(C)n1c(/C=C\[C@@H](O)C[C@@H](O)CC(=O)O)c(-c2ccc(F)cc2)c2ccccc21,Potency,[1],inactive
CC(=O)N1CCN(c2ccc(OC[C@@H]3CO[C@@](Cn4ccnc4)(c4ccc(Cl)cc4Cl)O3)cc2)CC1,Potency,[1],inactive
CC(CO)NC(=O)C1C=C2c3cccc4[nH]cc(c34)C[C@H]2N(C)C1 (stereo partly specified),Potency,[1],inactive
CC1(C)C(C(Cl)Cl)C2(Cl)C(Cl)C(Cl)C1(Cl)C2(Cl)Cl (stereo unspecified),Potency,[1],inactive
O=C1CC[C@]2(O)C3Cc4ccc(O)c5c4C2(CCN3CC2CC2)C1O5 (stereo partly specified),Potency,[1],inactive
CNNC,Potency,[1],inactive
CSc1nc(NC(C)C)nc(NC(C)C)n1,Potency,[1],inactive
CC1CC(C)C(=O)[C@H](C(O)CC2CC(=O)NC(=O)C2)C1 (stereo partly specified),Potency,[1],inactive
CCC1C(=O)OC[C@H]1Cc1cncn1C (stereo partly specified),Potency,[1],inactive
COc1ccc(C2Oc3c(I)c(OC)cc(OC)c3CC2O)cc1OC (stereo unspecified),Potency,[1],inactive
CC(=O)OCC1=C(C(=O)O)N2C(=O)C(NC(=O)CCCC(N)C(=O)O)C2SC1 (stereo unspecified),Potency,[1],inactive
C/C=C1/C[C@@H](C)[C@](O)(CO)C(=O)OCC2=CCN3CC[C@@H](OC1=O)C23 (stereo partly specified),Potency,[1],inactive
N#Cc1c(Cl)c(Cl)c(Cl)c(C#N)c1Cl,Potency,[1],10 µM (active)
NC1C[C@H]1c1ccccc1 (stereo partly specified),Potency,[1],inactive
CC1(C)S[C@H]2[C@@H](N)C(=O)N2[C@H]1C(=O)O,Potency,[1],inactive
COC(=O)[C@]1(C)CC[C@@]2(C)CC[C@@]3(C)C4=CC=C5C(=CC(=O)C(O)=C5C)[C@@]4(C)CC[C@@]3(C)C2C1 (stereo partly specified),Potency,[1],44.7 µM (active)
OCC(O)Cc1ccc2c(c1)OCO2 (stereo unspecified),Potency,[1],inactive
CN(CCC(N)CC(=O)NC1C=CC(n2ccc(N)nc2=O)OC1C(=O)O)C(=N)N (stereo unspecified),Potency,[1],inactive
CC(C)=O,Potency,[1],inactive
NCC(N)C(=O)c1ccccc1 (stereo unspecified),Potency,[1],inactive
COc1c2c(c(CC=C(C)C)c3oc(=O)c(-c4ccc(O)cc4)c(O)c13)OC(C)(C)C=C2,Potency,[1],79.4 µM (active)
O=C(NC(=O)c1c(F)cccc1F)Nc1ccc(Cl)cc1,Potency,[1],inactive
CC[C@]1([C@H]2O[C@@H]([C@@H]3O[C@](O)(CO)[C@@H](C)C[C@H]3C)C[C@H]2C)CC[C@@H]([C@]2(C)CC[C@@]3(C[C@@H](O)[C@@H](C)[C@@H]([C@H](C)[C@H](OC)[C@H](C)C(=O)O)O3)O2)O1,Potency,[1],inactive
same,Potency,[2],inactive
CC(=O)Oc1c2c(c(CC=C(C)C)c3c1C(=O)C1=CC4CC5C(C)(C)OC(C/C=C(\C)C(=O)O)(C4=O)[C@]15O3)OC(C)(CCC=C(C)C)C=C2 (stereo partly specified),Potency,[1],12.6 µM (active)
CCC1C2CC3C4N(C)c5ccccc5[C@]45CC(C2C5O)N3C1O (stereo partly specified),Potency,[1],inactive
CC1=CC(=O)c2c(O)cccc2C1=O,Potency,[1],17.8 µM (active)
Cc1cccc2c3c(ccc12)C1=C(C(=O)C3=O)C(C)CO1 (stereo unspecified),Potency,[1],50.1 µM (active)
CC1CC(Cl)CCC1C(=O)OC(C)(C)C (stereo unspecified),Potency,[1],inactive
COC(=O)/C(C)=C\CC12OC(C)(C)C3CC(C=C4C(=O)c5c(OC)c6c(c(CC=C(C)C)c5OC431)OC(C)(CCC=C(C)C)C=C6)C2=O (stereo unspecified),Potency,[1],39.8 µM (active)
CC[C@]1(O)CC(O[C@@H]2CC(N(C)C)C(O)C(C)O2)c2c(cc3c(c2O)C(=O)c2c(O)cccc2C3=O)C1C(=O)OC (stereo partly specified),Potency,[1],56.2 µM (active)
CNC1=CN(O)C(c2ccccc2)=c2cc(Cl)ccc2=N1,Potency,[1],inactive
same,Potency,[2],inactive
CC(=O)OC1C2CCC3C1(CC(O)[C@@]1(O)[C@@H](CC(O)C1(C)C)[C@]3(C)O)C[C@@]2(C)O (stereo partly specified),Potency,[1],inactive
C[C@@]12C=CC(=O)C=C1CCC1C2CC[C@]2(C)C(=O)CCC12 (stereo partly specified),Potency,[1],inactive
CCCCN(CC)c1c([N+](=O)[O-])cc(C(F)(F)F)cc1[N+](=O)[O-],Potency,[1],inactive
O=C1C=C2C(=CCOC2O)O1 (stereo unspecified),Potency,[1],50.1 µM (active)
CN1[C@H]2CC(OC(=O)[C@H](CO)c3ccccc3)C[C@H]1[C@H]1O[C@H]12 (stereo partly specified),Potency,[1],inactive
CC(C)N(C(=O)CCl)c1ccccc1,Potency,[1],inactive
COc1cc2c(cc1OC)-c1c(OC)c(OC)c(C=O)c3c1[C@H](C2)N(C)CC3,Potency,[1],20 µM (active)
